Among all 340,000 compounds or so, about 2,100 (0.62%) were called active.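 The calls were made as follows: active = first-screen hits whose inhibition reached a set limit at any dose in the follow-up dose series; inconclusive = inhibition above the set first-screen limit but never retested; inactive = the rest.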 Not all results are given here. Entries with a potency or affinity are not part of this list.
target: Rac GTPase-activating protein 1 (Homo sapiens) (UniProt Q9H0H5); assay: MgcRacGAP GTPase-activating activity inhibitors, confirmation, biochemical, ADP Hunter fluorescence, primary and confirmatory (AID 624330); settings: MgcRacGAP-stimulated Rac1 GTP hydrolysis, at 30 µM, stronger effect = higher value, GST-tagged Rac1 F28L mutant substrate;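 also: fluorescence reports GDP produced by GAP-driven GTP hydrolysis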
Sequence (Q9H0H5 whole entry, looked up): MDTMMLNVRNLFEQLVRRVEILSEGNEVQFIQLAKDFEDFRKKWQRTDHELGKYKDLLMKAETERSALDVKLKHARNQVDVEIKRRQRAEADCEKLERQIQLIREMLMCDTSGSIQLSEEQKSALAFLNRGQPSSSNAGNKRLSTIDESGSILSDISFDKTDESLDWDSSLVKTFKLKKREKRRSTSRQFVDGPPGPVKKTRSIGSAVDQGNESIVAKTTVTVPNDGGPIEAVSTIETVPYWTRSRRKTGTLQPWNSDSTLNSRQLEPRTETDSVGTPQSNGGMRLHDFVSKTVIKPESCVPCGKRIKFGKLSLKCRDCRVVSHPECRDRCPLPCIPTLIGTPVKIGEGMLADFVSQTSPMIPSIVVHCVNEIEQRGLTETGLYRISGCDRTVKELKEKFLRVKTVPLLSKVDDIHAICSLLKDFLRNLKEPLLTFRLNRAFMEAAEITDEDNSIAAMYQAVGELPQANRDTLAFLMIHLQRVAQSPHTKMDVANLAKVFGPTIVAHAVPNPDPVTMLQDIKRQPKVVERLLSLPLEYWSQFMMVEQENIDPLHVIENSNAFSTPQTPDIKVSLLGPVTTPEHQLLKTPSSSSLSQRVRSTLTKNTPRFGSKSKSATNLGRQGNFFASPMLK

inhibition, inactive:
O=C(CCn1cnnn1)NC1CCCN(Cc2ccccc2F)C1 (stereo unspecified) -0.5%
CN(C)c1ccc(C=NNC(=O)c2cccnc2)cc1 1.95%
CCCCN(C(=O)c1ccc2c(c1)S(=O)(=O)N=C1CCCCCN12)c1c(N)n(CCCC)c(=O)[nH]c1=O -0.05%
CC1C(=O)Nc2ccc(S(=O)(=O)NCc3ccc(Cl)cc3)cc2NC1=O (stereo unspecified) 7.58%
Cc1ccc(F)cc1NC(=O)CCOc1ccccc1 -2.1%
CCCc1cc(=O)n2nc(N3CCC(C(=O)NCc4ccco4)CC3)sc2n1 4.69%
COc1cc2c(cc1NC(=O)c1ccncc1)oc1ccccc12 14.9%
C=Cn1cc(CNC[C@H]2O[C@@H](n3ccc(N)nc3=O)[C@H](O)[C@@H]2O)c(C)n1 0.77%
COc1ccc(CCNS(=O)(=O)c2ccc(-n3cnnn3)cc2)cc1OC 4.09%
O=C(Nc1nc2ccccc2[nH]1)Nc1ccccc1F -2.47%
CCCc1ccc2oc(C(=O)N3CCCC3)c(C)c2c1 3.8%
O=C(NC1CCN(S(=O)(=O)c2ccc(F)cc2)CC1)c1cccc(F)c1 4.4%
Cc1ccc(-n2nc3cc(C)c(N)cc3n2)cc1 8.27%
Cc1cc2nc3ccc(N(C)C)cc3nc2cc1N 18.1%
CS(=O)(=O)N1CCN(c2ccccc2NC(=O)c2ccc(Cl)cc2)CC1 13.8%
O=[N+]([O-])c1c(Nc2ccccc2O)cc(Cl)c2nonc12 16.1%
O=[N+]([O-])c1ccc2nonc2c1Nc1ccccc1 5.91%
O=[N+]([O-])c1ccc(Nc2ccccc2O)c2nonc12 19.7%
CN(C)c1cc(Nc2ccc(O)cc2)c([N+](=O)[O-])c2nonc12 13.9%
CC(=O)c1ccc(Nc2ccc([N+](=O)[O-])c3nonc23)cc1 4.9%
O=[N+]([O-])c1c(Nc2ccc(O)cc2)cc(Cl)c2nonc12 16.8%
Cn1c(/N=C/c2ccccc2[N+](=O)[O-])nc2ccccc21 2.88%
CC(=O)N1CCC(N(CCN2CCOCC2)C(=S)Nc2cc(C)cc(C)c2)CC1 9.32%
Cc1ccc2cc(CN(CC(C)C)S(=O)(=O)c3cccc4nonc34)c(=O)[nH]c2c1 9.22%
CC(/C=C/C=C/c1ccccc1)=N/NC(=O)C(O)c1ccccc1 (stereo unspecified) 13.5%
C=COCCCNc1ncnc2sc(-c3ccccc3)cc12 23.7%
OCCOCCNc1ncnc2sc(-c3ccccc3)cc12 23%
O=C(NCCCN1CCCC1)c1ccc2c(c1)N(Cc1ccc(F)cc1)C(=O)c1ccccc1S2=O (stereo unspecified) 6.31%
CSc1n[nH]c(NCc2ccc(C)cc2)n1 -0.45%
CC(C)(C)c1nc(N)nc(=O)[nH]1 4.68%
Nc1nc(N)c2[nH]c(-c3ccccc3)nc2n1 6.78%
COc1cc(O)c2c(c1)COC2=O 4.96%
C=CCc1cc(OC)ccc1OCCON1C(=O)CCC1=O 8.6%
CN(C)c1cccc(C(=O)OCC(=O)NC(=O)NCc2ccccc2)c1 -0.47%
CCOC(=O)c1cnc(Nc2ccccc2)nc1C(F)(F)F 1.7%
Cc1c(N=Cc2ccc(-c3ccc(Cl)cc3)o2)c(=O)n(-c2ccccc2)n1C 3.54%
O=C(Cc1cccc(C(F)(F)F)c1)OCN1C(=O)c2ccccc2C1=O 4.25%
CCCCCC(=O)Nc1cc(S(=O)(=O)N2CCCCC2)ccc1N1CCCCC1 9.51%
CCS(=O)(=O)c1ccc(O)c(NC(=O)CCCC(=O)O)c1 13.8%
Cc1ccc(-c2nc(CS(=O)(=O)CC(=O)NCc3cccc(F)c3)c(C)o2)cc1 7.24%
CC#C[C@@H](CC)c1ccc2ccn(C)c2c1 9.11%
O=C1c2cc(CO)cc(O)c2C(=O)c2c(O[C@@H]3OC(CO)[C@@H](O)[C@@H](O)[C@@H]3O)cccc21 (stereo partly specified) 7.99%
O=C1c2c(O)cccc2C(C2OC(CO)[C@@H](O)[C@H](O)[C@H]2O)c2cc(CO)cc(O)c21 (stereo partly specified) 11.8%
Cc1ccc2c(C(=O)N3CCN(c4ccccc4)CC3)cc(-c3cccnc3)nc2c1C 6.48%
COC(=O)CC1SC(=O)NC1=Nc1ccc(OC)cc1 (stereo unspecified) 6.86%
COC(=O)CC1SC(=O)NC1=Nc1ccc(C)cc1 (stereo unspecified) 8.37%
Cc1cc(Nc2ccccc2Cl)n2nnnc2n1 2.54%
COC(=O)CSc1nc(N)c2c3c(sc2n1)C(c1ccccc1)SC(c1ccccc1)C3 (stereo unspecified) 6.76%
O=C1C(=C(O)c2ccccc2)C(=O)c2ccccc21 8.92%
O=C1C(=O)c2ccc(-c3ccccc3)cc2-c2ccccc21 7.95%
COc1ccc(N(CC(=O)Nc2ccccc2F)S(=O)(=O)c2ccc(OC)c(OC)c2)cc1 -10.3%
COc1ccc(C(=O)Nc2cccc3nc(C)ccc23)cc1OC 12.2%
CN(C)Cc1c(O)ccc2occ(C(=O)c3ccccc3)c12 6.64%
Cc1ccc(C(=O)c2coc3ccc(O)c(Cl)c23)cc1 16%
COc1ccc(NC(=O)COc2ccc3c(c2)OCO3)cc1 6.39%
COc1cccc(CN2CC(C(=O)NC3CCCCCC3)CCC2=O)c1 (stereo unspecified) 2.79%
CC(C)c1ccccc1OCC(O)CN(CC(O)COc1cccc2ccccc12)C(C)C (stereo unspecified) 4.64%
CCN(CCNCC(O)COCc1ccc(Cl)cc1)c1cccc(C)c1 (stereo unspecified) 31.7%
C=CCOc1ccc(C(=O)Nc2ncn[nH]2)cc1 4.62%
COc1ccc(NC(=O)C2CCCO2)cc1OC (stereo unspecified) 10.4%
COc1ccc([C@@H](OC)[C@@]2(Cc3ccc(O)cc3)N=C(N)N(C)C2=O)cc1 0.02%
COc1ccc(NC(=O)c2ccccc2NC(=O)C2CCCO2)cc1 (stereo unspecified) 10.5%
CC(=Nc1ccccc1)c1sc2ccccc2c1O 19.1%
CC(=Nc1ccc(C)cc1)c1sc2ccccc2c1O 2.37%
O=c1[nH]c(SCc2ccccc2)nc2ccsc12 6.38%
O=C(NCc1ccccc1)/C(=C\c1ccccc1)NC(=O)c1ccco1 6.99%
O=C(NCc1ccccc1)/C(=C/c1ccccc1)NC(=O)c1ccco1 2.6%
COc1ccc(NC(=S)N2CCNC(=O)C2CC(=O)Nc2ccc(C)cc2)cc1 (stereo unspecified) 15.2%
COc1ccc(/C=N\NC(=O)CCN2CCN(c3ccccc3)CC2)cc1OC 7.5%
O=C(CCN1CCCCC1)N/N=C/c1ccc(Br)cc1 7.98%
COc1ccc(OC)c(/C=N/NC(=O)CCN2CCN(C(c3ccccc3)c3ccccc3)CC2)c1 -2.42%
COc1ccc(/C=N/NC(=O)CN2CCCC2)cc1 -0.98%
COc1ccc(Br)cc1/C=N/NC(=O)CN1CCCCC1 14.3%
O=C(CCN1CCN(C(c2ccccc2)c2ccccc2)CC1)N/N=C/c1ccc(O)cc1O 30.9%
COc1cc(/C=N/NC(=O)CCN2CCN(c3ccccc3)CC2)cc(OC)c1OC 4.52%
NNC(=O)CCN1CCN(C(c2ccccc2)c2ccccc2)CC1 -8.98%
CN(C)CCN(Cc1ccco1)S(=O)(=O)c1csc(C(N)=O)c1 4.25%
O=C(c1ccccn1)N1CCN(C(=O)c2ccccn2)CC1 3.69%
O=C(c1ccc(OC2CCN(CCCc3ccccc3)CC2)cc1)N1CCCC1 3.48%
NC(=O)NCC1CC1 4.2%
O=C(OCC(=O)N1N=C(c2ccc(Cl)cc2)CC1c1ccco1)c1ccccc1O (stereo unspecified) 3.05%
CC[C@]12c3[nH]c4cc(-c5ccco5)ccc4c3CCN1C(=O)[C@@H](CC(=O)NC/C=C(\C)CCC=C(C)C)C[C@@H]2C(=O)N1CCN(C(=O)C2CC2)CC1 -1.48%
O=C(O)C1CSC(c2ccncc2)N1 (stereo unspecified) 8.95%
O=C1CSC(c2ccco2)N1 (stereo unspecified) 0.85%
COc1ccc(/C=C2/C(=O)N(c3ccccc3)N=C2C)cc1Br 1.8%
CC1=NN(c2ccccc2)C(=O)/C1=C/C=C/c1ccccc1 6.5%
COc1ccccc1/C=C1/C(=O)N(c2ccc([N+](=O)[O-])cc2)N=C1C 4.92%
CCOc1cc(/C=C2\C(=O)N(CCC#N)N=C2C)ccc1OCC(N)=O 21.4%
COc1cc(C=C2C(=O)OC(C)(C)OC2=O)ccc1OCC(=O)Nc1ccccc1 4.19%
COc1ccc(/C=C2/C(=O)N(c3ccccc3)N=C2C)cc1OC 17.9%
C#CCOc1ccc(/C=C2/C(=O)N(c3cccc(C(=O)O)c3)N=C2C)cc1OC 31.7%
CC1=NN(c2ccccc2)C(=O)/C1=C/N(C)C 8.12%
O=C(C1CCN(c2nnc(N3CCCC3=O)s2)CC1)N1CCN(c2cccc(C(F)(F)F)c2)CC1 7.18%
COC(=O)c1cccc2c(C(=O)O)cc(-c3ccccc3)nc12 3.38%
c1ccc2c(c1)ccc1nnc(SCc3ccc4c(c3)OCCO4)n12 3.92%
CC(=O)OC1CC2(C)C(CCC2(O)C(C)=O)C2CCC3C(Cl)C(=O)CCC3(C)C12 (stereo unspecified) 2.5%

Reference: PubChem BioAssay AID624330 (Southern Research Specialized Biocontainment Screening …, 2012)
